Legend:
[1] = biological target: T1, Aspartate--tRNA(Asp/Asn) ligase (Mycobacterium tuberculosis (strain ATCC 25618 / H37Rv)) (UniProt P9WFW3); test: Assay for Asp RNA synthetase-1 from Mycobacterium tuberculosis; assay type: functional; set-up: scale not given: direction of the effect not stated beside the values; details: 30 µM; further: in the data most compounds retested in dose-response had high values
T1 sequence (whole entry): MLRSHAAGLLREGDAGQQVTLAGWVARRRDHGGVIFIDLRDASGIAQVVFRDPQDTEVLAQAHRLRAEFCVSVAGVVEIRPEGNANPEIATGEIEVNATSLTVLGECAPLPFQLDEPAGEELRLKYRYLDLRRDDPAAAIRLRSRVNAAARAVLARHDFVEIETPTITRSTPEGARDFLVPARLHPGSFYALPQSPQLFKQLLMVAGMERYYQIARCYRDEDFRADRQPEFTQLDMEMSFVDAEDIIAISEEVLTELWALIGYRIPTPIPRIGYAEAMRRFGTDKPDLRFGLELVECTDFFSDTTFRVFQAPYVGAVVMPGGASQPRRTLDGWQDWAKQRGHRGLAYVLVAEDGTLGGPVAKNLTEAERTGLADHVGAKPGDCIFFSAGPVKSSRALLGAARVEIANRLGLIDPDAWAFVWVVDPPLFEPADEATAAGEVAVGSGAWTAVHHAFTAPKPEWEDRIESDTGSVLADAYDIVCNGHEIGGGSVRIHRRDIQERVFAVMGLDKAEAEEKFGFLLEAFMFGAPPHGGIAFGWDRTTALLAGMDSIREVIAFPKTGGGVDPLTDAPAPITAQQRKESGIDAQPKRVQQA

[2] = biological target: Shiga toxin 2 (Escherichia coli O157:H7) (UniProt P09385+P09386); test: E. coli 0.157:H7 Shiga Toxin SOP - stx2 screening assay; assay type: functional; set-up: scale not given: direction of the effect not stated beside the values; details: 30 µM

Compound	Percent Effect [1] [%]	Percent Effect [2] [%]
O=C(c1cccc(F)c1)N1CCOC(c2nc(-c3ncccn3)no2)C1 (configuration not stated)	-5.54	3.39
CC(C)=CCN1CCC(c2nccn2Cc2cscn2)CC1	-3.28	22.8
Cc1nc(CNC(=O)NCC(O)c2ccc(F)cc2F)cs1 (configuration not stated)	-6.13	-21.6
Cc1ccc(NC2CCN(C(=O)c3cc(C(N)=O)cs3)CC2)nn1	4.69	3.48
CSC(C)C(=O)NCCCc1cc(N)n(-c2ccccc2)n1 (configuration not stated)	-3.65	-1.83
CCC(C)c1noc(C2CCN(C(=O)c3cccnc3)CC2)n1 (configuration not stated)	17	-27.8
CCn1cc(NC(=O)C2CCN(Cc3noc(C(C)C)n3)CC2)cn1	1.21	-21.2
CN(Cc1ccc(F)cc1)C(=O)CN1CCCC(Cn2cncn2)C1 (configuration not stated)	-5.51	5.36
OC1(Cn2ccc3ccncc32)CCN(Cc2ccccn2)CC1	-0.402	-26.5
Cc1cnn(CC2CCCN2C(=O)c2ccc3[nH]nnc3c2)c1 (configuration not stated)	-3.83	-49.7
CCc1ncc2c(n1)CN(Cc1nc(C)c(C)o1)CC2	0.259	-23.6
CCc1cnc(CN(C)C2CCN(CCS(C)(=O)=O)C2)o1 (configuration not stated)	0.585	-7.2
CCc1noc(CNc2ccc(F)cc2OCC2CC2)n1	1.97	0.5
COc1cc(NC(=O)c2ccccc2F)c(C(=O)N(C)C)cc1OC	8.8	-68.8
CC(C)(O)CN1CCN(C(=O)c2sccc2C2CC2)CC1	0.16	10.1
CC(=O)N1CCC(C(=O)NCCN2CCCCC2)CC1	-0.501	-3.32
O=C(NCCNC(=O)N1CCC(c2ccccc2)C1)C1CC1 (configuration not stated)	-0.747	-19.2
CC1CN(C)c2ccccc2CN1C(=O)c1ccncc1 (configuration not stated)	6.3	-12.6
CS(=O)(=O)NCC1CCCN(C(=O)Nc2ccccc2Cl)C1 (configuration not stated)	-5.99	10.6
COc1cccc(OC)c1C(=O)N1CCN(c2ccccc2F)CC1	1.49	35.2
Cc1ccc(C2C3=C(COC3=O)Nc3[nH]nc(C)c32)cc1C (configuration not stated)	-4.73	-11.4
Cc1cc(C(=O)N2CCC3(CCCN(CC4CC4)C3=O)C2)c(C)n1C (configuration not stated)	-1.12	-7.28
Cc1ccc(CN(Cc2c[nH]cn2)C2CC(C)(C)NC(C)(C)C2)o1	-1.68	7.12
COC(=O)c1cccc(NC(=O)CCn2nc(-c3cccs3)oc2=O)c1	1.89	18.1
COc1ccc2c(c1)CCN(CCC(=O)NC1CCCCC1)CC2	-0.993	-9.64
O=C1N(c2ccc(F)cc2)Cc2nc(=O)n(Cc3cccc(Cl)c3)n21	0.784	-12.3

Compound	Percent Effect [1] [%]	Percent Effect [2] [%]
OCc1ccc(Cl)c(NCc2cccnc2)c1	1.83	-19.3
CC(=O)NCCC1CCCCN1S(=O)(=O)c1cccc(C#N)c1 (configuration not stated)	-1.28	-30
O=C(NCc1cc[nH]n1)NCC(O)COc1cccc(F)c1 (configuration not stated)	1.72	-40
COCCO[C@H]1CCN(C(=O)c2cc(C)on2)[C@H]1Cc1ccccc1	-1.39	-1.24
Cc1cccc(CS(=O)(=O)CC(=O)NCCCOC(C)C)c1	-3.37	-44.7
c1cc(CNCc2ccc3c(c2)CCO3)cc(N2CCOCC2)n1	-4.98	-32.6
Cc1nc(C)c(C(=O)NCCNC(=O)Cc2cccc(F)c2)s1	4.17	6.14
Cc1cccc(CN2CCc3ncnc(C)c3CC2)n1	-0.616	-16.2
COc1c(C)cnc(CN2CCC(N(C)C(C)C(N)=O)CC2)c1C (configuration not stated)	-3.49	-5
O=C(Cn1cnnn1)N1CCCCC1Cn1cccn1 (configuration not stated)	-0.885	9.78
CC(C)(C)OC(=O)N1CCN(C(=O)c2sccc2C2CC2)CC1	-2.9	-0.841
Cc1nc2ccccc2nc1CN1CCCC1Cn1cncn1 (configuration not stated)	-6.08	7.83
Cc1cccc2nc(C(=O)N3CCC(Nc4cccnn4)CC3)cn12	-1.93	8.8
Cc1cc(NC(=O)NCC2CCOC2)no1 (configuration not stated)	-7.54	-24.3
CC(C)NC(=O)N1CCN(C(=O)N(C)C)CC2(CC(=O)N(C)C2)C1 (configuration not stated)	-7.76	-39.2
Cc1oc(C)c(C(=O)NCc2ccccc2S(=O)(=O)N(C)C)c1C	-6.28	37.9
c1cc2c(cc1C1CCCN1Cc1nnnn1C1CC1)OCCO2 (configuration not stated)	-1.25	3.61
COc1ccc(C2OC(COc3ccccc3Br)=NN2C(C)=O)cc1 (configuration not stated)	0.568	-36.2
CCN1CCN(C2CCN(Cc3c(C)noc3C)CC2)C1=O	-5.48	-30.9
OC1CCN(Cc2cc3c(cc2Br)OCCO3)CC1	2.56	-8.4
CCn1cnnc1C1CCN(C(=O)c2cnc(C3CC3)s2)CC1	-8.99	-7.13
O=C(c1cncc(Br)c1)N1CCC(O)(Cn2ccc3ccncc32)CC1	3.38	-12.7
CN1CCC(CCNC(=O)c2ccc(N(C)S(C)(=O)=O)cc2Cl)CC1	1.1	-50.8
COCCOc1ccc(NC(=O)C2CCCN(C(N)=O)C2)cn1 (configuration not stated)	-2.23	-2.19
O=C(CN1CCc2cncnc2C1)NCCOc1ccccc1	0.955	21.9

From ChEMBL document CHEMBL3988442, “University of Dundee, Small-Polar-MMV Screening Library” (2021)
